Assay outcomes from PubChem.
POLI inh = blocks human DNA polymerase iota activity; Pol iota fluorescent replication assay, 10 min; Potency, µM (highest dose often 115 µM), for the others: at the top dose activity, negative = inhibition, most hits filed as inhibitors; Q9UNA4; 390,000 tested, 1% active; AID 588590
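Pol iota at 10 nM preincubated 15 min with compounds at room temperature; reaction started with fluorescent substrate, 50 nM final. Fluorescence read kinetically at 0 and 10 min; buffer-only wells as negative control.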
Pol eta inh = inhibitors of human DNA polymerase eta. Potency, µM (series often up to 114 µM), for the others: top-dose activity change, negative = inhibition, hits mostly inhibitors. Q9Y253. 390,000 tested, 1.2% active. recombinant Pol eta, fluorescent DNA replication assay. AID 588591; also: % is scaled to controls: 0 for no effect and ±100 for the full control effect
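Fluorescent replication assay: 50 nM final substrate added after a 15 min room-temperature compound preincubation with 10 nM enzyme. Signal taken at 0 min and again at 10 min.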
POLK inh = inhibitors of human DNA polymerase kappa. Q9UBT6. Potency, µM (top dose mostly 107 µM), inactives show at the highest dose activity, negative = inhibition, most hits filed as inhibitors. 400,000 tested, 0.53% active. purified Pol kappa, fluorescent DNA synthesis assay, 10 min; also: % is scaled to controls: 0 for no effect and ±100 for the full control effect
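10 nM Pol kappa preincubated 15 min at room temperature with compounds, then reaction started with substrate at 50 nM final. Fluorescence read kinetically at 0 and 10 min; buffer-only wells served as negative control.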
POLB inh = DNA polymerase beta (human) inhibition; Potency, µM (top dose mostly 114 µM), inactives show at the highest dose activity change, negative = inhibition, usual class: inhibitors; 340,000 tested, 1.3% active; AID 485314; Pol beta primer extension/strand displacement, fluorescence kinetic; P06746; also: % is scaled to controls: 0 for no effect and ±100 for the full control effect
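Reaction started by 50 nM substrate onto compound-treated Pol beta (10 nM, 15 min preincubation, room temperature); plates read at 0 min and 10 min. Normalized concentration-effect data fitted by four-parameter Hill equation.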
APE1 inh = inhibitors of human APE1 endonuclease. P27695. recombinant APE1, TAMRA/BHQ-2 abasic DNA cleavage fluorescence. Potency, µM (titrated, usually from 65.8 µM), without a hit: top-dose activity change, negative = inhibition, actives largely listed as inhibitors. 350,000 tested, 0.35% active. AID 2517;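 also: plate controls were vehicle for no effect and reference inhibitor for full effect; nearly all actives have a fitted effect of over 55% in size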
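Incision of a quenched TAMRA/BHQ-2 THF abasic-site duplex (50 nM) by 0.75 nM APE1, after 15 min compound preincubation, measured as fluorescence increase over three 60 s reads. Values normalized to buffer, DMSO and NSC13755 control wells.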
L3MBTL1 inh = blocks human L3MBTL1. AID 485360. AlphaScreen L3MBTL1–H3K9me1 peptide binding. Q9Y468. 230,000 tested, 0.66% active. Potency, µM (top dose mostly 57.1 µM), for inactives: at the highest dose activity, negative = inhibition, most hits filed as inhibitors; also: % is scaled to controls: 0 for no effect and ±100 for the full control effect; nearly all actives have a fitted effect of over 60% in size
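L3MBTL1 (50 nM) pre-complexed 30 min with biotinylated H3(1-15)K9me1 peptide (75 nM), then compounds added for 30 min at room temperature; AlphaScreen streptavidin donor/nickel chelate acceptor beads (10 ug/mL final) read after 30 min dark incubation.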
Starred values were filed as active, the others as inactive; ? = inconclusive; / = not tested or not shown; ! = not confirmed by another sample; [ ] = dose if it differs, or a comment. A selection: hits, their analogues and other compounds. The true share with any hit is near 2.5%. Calls follow the shape of the dose curve; as a rule, active = well fitted curve in the direction sought with a large enough effect; inconclusive = small, poorly fitted or top-dose-only effect, or another doubt; inactive = no such curve, though single readings can be large; an effect the other way counts as inactive or inconclusive. Potency is read from the fitted curve at half-maximal effect.

SMILES	POLI inh	Pol eta inh	POLK inh	POLB inh	APE1 inh	L3MBTL1 inh
CN1CCc2c(sc(NC(=O)c3cc4cc([N+](=O)[O-])ccc4s3)c2C(N)=O)C1	/	/	/	22µM*	-3%	/
CCOC(=O)Cc1csc(NC(=O)Cc2ccccc2)n1	14%	-2%	-16%	-11%	3%	-3%
Cc1cc(=O)oc(C)c1C(=O)NNC(=O)C1(C)CC1Br (configuration not stated)	3%[58.9 µM]	-4%	-10%	-4%	0%	5%
[O-][N+](=NC1C=Cc2ccccc21)C1C=Cc2ccccc21 (configuration not stated)	-14%	/	-6%	/	/	/
O=C(COC(=O)c1ccc([N+](=O)[O-])s1)Nc1ccc(F)cc1	?	?	-25%	/	?	-19%
CCN(CC)c1ccc(C2C(C(=O)Nc3ccccc3C)=C(C)Nc3ncnn32)cc1 (configuration not stated)	-14%	-13%	-9%[60.1 µM]	2%	/	/
CC1=NN(c2ccc(C)cc2C)C(=O)C1C(c1cccc(O)c1)C1C(=O)N(c2ccc(C)cc2C)N=C1C (configuration not stated)	1.3µM*	-21%	-4%	36%	-1%	-5%
N#Cc1ccc(CSc2nc3c(c(=O)[nH]2)CCC3)cc1	45%	/	10%	1%	/	/
CCc1ccc(N2CC(c3nnc(NC(=O)c4ccco4)s3)CC2=O)cc1 (configuration not stated)	-15%	8%	-8%	1%	/	/
COc1ccc(CCNC(=O)CCc2c(C)c3cc4c(C)c(C)oc4cc3oc2=O)cc1	?	-15%	3%	21%	/	/
NC1CCc2ccc([N+](=O)[O-])cc21 (configuration not stated)	3%	/	-6%	/	/	/
CC1=C(C#N)C(=O)NC(=O)/C1=C/c1ccc(-c2ccc(S(N)(=O)=O)cc2)o1	?	14µM*	?	?	-7%	?
COc1ccc(NC(=O)CSc2nc(-c3ccc(OC)c(OC)c3)[nH]c2-c2ccc(C)cc2)cc1	-13%	-8%	0%	4%	/	/
COc1ccc2nc3cc(Cl)ccc3c(Nc3cc(CN4CCCC4)c(O)c(CN4CCCC4)c3)c2n1	/	/	/	?	15µM*	/
COC(=O)c1cc2occc2n1CC(=O)Nc1ccc(C)cc1Cl	28%	-14%	3%	2%	/	/
CNc1ccccc1C(=O)OC(C)C(=O)Nc1ccc(Cl)cn1 (configuration not stated)	5%	-12%	-19%	11%	-11%	/
Cc1ccc(S(=O)(=O)c2nc(/C=C/c3ccccc3)oc2N2CCC(C(N)=O)CC2)cc1	/	-11%	/	/	/	/
O=c1c2c(-c3ccco3)csc2nc(SCc2cn3cccnc3n2)n1-c1ccccc1	?	11µM*	-23%	-1%	-2%	-17%
Cc1noc(/C=C/c2ccco2)c1S(=O)(=O)N1CCC(C(=O)N2CCc3ccccc3C2)CC1	45µM*	?	-35%	-111%	-5%	?
CCOC(=O)C1=C(C)N=c2s/c(=C\c3ccc(O)c([N+](=O)[O-])c3)c(=O)n2C1c1ccccc1OC (configuration not stated)	?	8%	-23%	1%	-15%	-9%
COc1ccc(CNc2ccnc(-c3ccccc3Cl)n2)c(OC)c1	/	/	-5%[60.1 µM]	/	-10%	/
COc1ccc(C(=O)COC(=O)c2cc([N+](=O)[O-])ccc2N2CCOCC2)c(OC)c1	79µM*	?	-17%	/	-2%	?
CCCn1cnnc1CNC(=O)C1CCC(=O)N(CCc2cccc(F)c2)C1 (configuration not stated)	-16%	3%	-4%	34%	24%	/
CCc1nnc(NS(=O)(=O)c2ccc(NC(=S)NC(=O)/C=C/c3ccc(C(C)C)cc3)cc2)s1	25µM*	45µM*	-14%	45µM*	-5%	0%
COc1ccc2nc(Cl)cc(Cl)c2c1	23%	-19%	-4%	43%	17%	/
SMILES	POLI inh	Pol eta inh	POLK inh	POLB inh	APE1 inh	L3MBTL1 inh
CCOC(=O)c1cc2c(=O)n3ccccc3nc2n(Cc2ccco2)c1=NC(=O)c1ccc(Br)cc1	45µM*	-9%	?	-3%	/	/
COc1ccccc1CNC(=O)c1cnccn1	?	71µM*	?	40µM*	0%	/
COc1cc(/C=C(\C#N)c2nc3ccccc3[nH]2)cc(Cl)c1OCc1ccccc1Cl	69%	?	-8%	3.2µM*	/	/
CCn1c(SCC(=O)NC(=O)NCc2ccco2)nnc1-c1cccs1	?	?	-38%	50µM*	?	-13%
CCn1c(SCC(=O)N/N=C/C=C/c2ccco2)nc2ccccc21	20µM*	50µM*	-49%	22µM*	?	35µM*
COc1ccccc1OCC(=O)Nc1ccc2c(c1)OCO2	?	?	-25%	50µM*	-9%	/
O=c1c(O[C@@H]2O[C@H](CO)[C@@H](O)[C@H](O)[C@H]2O)c(-c2ccc(O)c(O)c2)oc2cc(O)cc(O)c12	/	/	/	1.8µM*	?	/
CCS(=O)(=O)C1=NSC2=NC(=O)/C(=C\c3ccc(OC(=O)c4ccco4)cc3)C(=N)N21	?	79µM*	3%	-22%	41%	/
O=C(Nc1ccc(C(=O)N2CCCCC2)cc1)c1ccccc1	3%	3%	-5%	/	/	/
COc1ccc(-c2nc(-c3cccs3)c(-c3cccs3)[nH]2)cc1OC	-8%	-13%	-23%	89µM*	-3%	/
COc1ccc(S(=O)(=O)NCCSCc2ccco2)cc1OC	45µM*	?	-27%	40µM*	?	/
O=C(NCc1ccccc1)c1ccc2c(c1)nc1n2CCOC1	9%	9%	-8%[60.1 µM]	-1%	/	/
Cc1ccccc1NC(=S)NC(=O)/C=C/c1ccco1	?	18µM*	?	32µM*	-2%	?
O=C1CCCN2N=C(SCC(=O)Nc3nccs3)SC2=N1	?	79µM*	-8%	32µM*	-8%	-24%
O=C(O)c1cc2c(o1)CCC/C2=N\O	1%[58.9 µM]	-10%	-28%	89µM*	-5%	1%
Cc1cc(SCc2cccc([N+](=O)[O-])c2)nc(=O)[nH]1	?	4%	-23%	?	-4%	/
Cc1cc(=O)[nH]c(SCC(=O)N2CCc3ccccc3C2)n1	21%	-13%	0%	1%	0%	/
O=C(CN1C(=O)NC2(CCCC2)C1=O)Nc1ccc(Cl)cc1C(F)(F)F	11%	2%	-6%	3%	15%[12.4 µM]	/
CCCCN1C(=O)/C(=C/C=C2\Oc3ccccc3N2CC)SC1=S	?	?	5%	-5%	13%	-7%
